Data as given in PubChem BioAssay (NCATS).
Records with an inconclusive call do not appear. Activity calls are given as the source filed them. Calls come from the whole dose curve; as a rule, active = well fitted inhibition curve with a large enough effect; inconclusive = small, poorly fitted or top-dose-only effect; inactive = flat fitted curve, though single readings scatter.

Assays:
Experiment in all cases: qHTS profiling for inhibitors of Plasmodium falciparum proliferation (AID 504749); note: nearly all actives have a fitted effect of over 60% in size
CP252 = conditions: P. falciparum in erythrocytes, SYBR Green DNA, 72 h; series mostly up to 12.8 µM
Outline: (§1)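 Quantitative HTS: compounds pinned into medium, infected erythrocytes added (0.3% parasitemia, 2.5% hematocrit), 72 h culture at 37 C under 5% CO2. Saponin/Triton lysis with SYBR Green I, overnight RT, then fluorescence read.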

CP256 = conditions: P. falciparum in erythrocytes, SYBR Green DNA, 72 h; series mostly up to 28.7 µM
Outline: as §1

CP260 = conditions: P. falciparum in erythrocytes, SYBR Green DNA, 72 h; series mostly up to 28.7 µM
Outline: as §1

CP262 = conditions: P. falciparum in erythrocytes, SYBR Green DNA, 72 h; series mostly up to 28.7 µM
Outline: as §1

CP265 = conditions: P. falciparum in erythrocytes, SYBR Green DNA, 72 h; series mostly up to 12.8 µM
Outline: as §1

CP266 = conditions: P. falciparum in erythrocytes, SYBR Green DNA, 72 h; series mostly up to 12.8 µM
Outline: as §1

CP268 = conditions: P. falciparum in erythrocytes, SYBR Green DNA, 72 h; series mostly up to 28.7 µM
Outline: as §1

CP269 = conditions: P. falciparum in erythrocytes, SYBR Green DNA, 72 h; series mostly up to 28.7 µM
Outline: as §1

CP286 = conditions: P. falciparum in erythrocytes, SYBR Green DNA, 72 h; series mostly up to 28.7 µM
Outline: as §1

CP291 = conditions: P. falciparum in erythrocytes, SYBR Green DNA, 72 h; series mostly up to 28.7 µM
Outline: as §1

CP297 = conditions: P. falciparum in erythrocytes, SYBR Green DNA, 72 h; series mostly up to 28.7 µM
Outline: as §1

CP305 = conditions: P. falciparum in erythrocytes, SYBR Green DNA, 72 h; series mostly up to 28.7 µM
Outline: as §1

CP315 = conditions: P. falciparum in erythrocytes, SYBR Green DNA, 72 h; series mostly up to 28.7 µM
Outline: as §1

CP325 = conditions: P. falciparum in erythrocytes, SYBR Green DNA, 72 h; series mostly up to 28.7 µM
Outline: as §1

CP329 = conditions: P. falciparum in erythrocytes, SYBR Green DNA, 72 h; series mostly up to 28.7 µM
Outline: as §1

CP335 = conditions: P. falciparum in erythrocytes, SYBR Green DNA, 72 h; series mostly up to 12.8 µM
Outline: as §1

DIV14 = conditions: P. falciparum in erythrocytes, SYBR Green DNA, 72 h; series mostly up to 28.7 µM
Outline: as §1

DIV17 = conditions: P. falciparum in erythrocytes, SYBR Green DNA, 72 h; series mostly up to 28.7 µM
Outline: as §1

DIV30 = conditions: P. falciparum in erythrocytes, SYBR Green DNA, 72 h; series mostly up to 28.7 µM
Outline: as §1

Dd2 = conditions: P. falciparum in erythrocytes, SYBR Green DNA, 72 h; series mostly up to 28.7 µM
Outline: as §1

ECU = conditions: P. falciparum in erythrocytes, SYBR Green DNA, 72 h; series mostly up to 28.7 µM
Outline: as §1

FAB9 = conditions: P. falciparum in erythrocytes, SYBR Green DNA, 72 h; series mostly up to 28.7 µM
Outline: as §1

GB4 = conditions: P. falciparum in erythrocytes, SYBR Green DNA, 72 h; series mostly up to 28.7 µM
Outline: as §1

HB3 = conditions: P. falciparum in erythrocytes, SYBR Green DNA, 72 h; series mostly up to 28.7 µM
Outline: as §1

ICS = conditions: P. falciparum in erythrocytes, SYBR Green DNA, 72 h; series mostly up to 28.7 µM
Outline: as §1

JCK = conditions: P. falciparum in erythrocytes, SYBR Green DNA, 72 h; series mostly up to 28.7 µM
Outline: as §1

N140 = conditions: P. falciparum in erythrocytes, SYBR Green DNA, 72 h; series mostly up to 28.7 µM
Outline: as §1

P93_24 = conditions: P. falciparum in erythrocytes, SYBR Green DNA, 72 h; series mostly up to 28.7 µM
Outline: as §1

P94_40 = conditions: P. falciparum in erythrocytes, SYBR Green DNA, 72 h; series mostly up to 28.7 µM
Outline: as §1

PAD = conditions: P. falciparum in erythrocytes, SYBR Green DNA, 72 h; series mostly up to 28.7 µM
Outline: as §1

PC15 = conditions: P. falciparum in erythrocytes, SYBR Green DNA, 72 h; series mostly up to 28.7 µM
Outline: as §1

PC26 = conditions: P. falciparum in erythrocytes, SYBR Green DNA, 72 h; series mostly up to 28.7 µM
Outline: as §1

PC49 = conditions: P. falciparum in erythrocytes, SYBR Green DNA, 72 h; series mostly up to 28.7 µM
Outline: as §1

SC27B = conditions: P. falciparum in erythrocytes, SYBR Green DNA, 72 h; series mostly up to 28.7 µM
Outline: as §1

TAB113 = conditions: P. falciparum in erythrocytes, SYBR Green DNA, 72 h; series mostly up to 28.7 µM
Outline: as §1

TAB165 = conditions: P. falciparum in erythrocytes, SYBR Green DNA, 72 h; series mostly up to 28.7 µM
Outline: as §1

W2 = conditions: P. falciparum in erythrocytes, SYBR Green DNA, 72 h; series mostly up to 12.8 µM
Outline: as §1

Measured: Potency

CNC(C)[C@@H](O)c1ccc(O)cc1 (some centres not stated)
inactive: all assays above
